Records with an inconclusive call do not appear. Where a call stands in place of a potency, no number is given. Activity calls are given as the source filed them. Calls follow the shape of the dose curve; as a rule, active = well fitted inhibition curve with a large enough effect; inconclusive = small, poorly fitted or top-dose-only effect; inactive = flat fitted curve, though single readings scatter.
target: Calcium and integrin-binding protein 1 (Homo sapiens) (UniProt Q99828); test: Primary qHTS for Identification of Calcium Integrin Binding Protein 1 (CIB1) Competitor (AID 1508620); conditions: CIB1-GST / FITC-alphaIIb peptide fluorescence polarization; series mostly up to 57.7 µM; also: top concentration of the series differs between compounds
Summary of the method: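 Fluorescence polarization competition: GST-tagged CIB1 (1 uM final) preincubated with compound 15 min at room temperature, then FITC-labelled alphaIIb peptide (100 nM final) added. After 15 min at room temperature, polarization read at Ex 480/Em 540.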

Chain of Calcium and integrin-binding protein 1 (Homo sapiens) (Q99828 whole entry, looked up): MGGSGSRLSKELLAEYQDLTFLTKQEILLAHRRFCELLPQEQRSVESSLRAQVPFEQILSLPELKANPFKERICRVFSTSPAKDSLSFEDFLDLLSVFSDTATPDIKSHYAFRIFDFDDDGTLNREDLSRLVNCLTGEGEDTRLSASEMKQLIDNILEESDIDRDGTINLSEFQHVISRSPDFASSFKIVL

Row | Compound | Potency | activity change, negative = inhibition
1 | Cc1ccc(NC(=O)Nc2cc(C(F)(F)F)ccc2F)cc1Nc1ccc2c(c1)NC(=O)C2=Cc1ccc[nH]1 | inactive | –
2 | C[C@@H]1[C@H](C)CC[C@]2(C(=O)O)CC[C@]3(C)C(=CC[C@@H]4[C@@]5(C)CC[C@H](O)C(C)(C)[C@H]5CC[C@]43C)[C@@H]12 | inactive | –
3 | Cc1cnc(CNC(=O)c2c(=O)c3ccc(N4CCCN(C)CC4)nc3n3c2sc2ccccc23)cn1 | inactive | –
4 | Cn1c(=O)c(Oc2ccc(F)cc2F)cc2cnc(NC3CCOCC3)nc21 | inactive | –
5 | CC(C)c1c(C(=O)Nc2ccccc2)c(-c2ccccc2)c(-c2ccc(F)cc2)n1CC[C@H](O)C[C@@H](O)CC(=O)O | inactive | –
6 | CCOC(=O)[C@H](CCc1ccccc1)N[C@@H](C)C(=O)N1CCCC1C(=O)O (stereo partly specified) | inactive | –
7 | O=C(O)C1=CC(O)C(O)[C@H](O)C1 (stereo partly specified) | inactive | –
8 | CCNC(=O)CCCC=CC[C@@H]1[C@H](C=CC(O)CCc2ccccc2)[C@@H](O)C[C@@H]1O (stereo partly specified) | inactive | –
9 | CC(O)=C(C#N)C(=O)Nc1ccc(C(F)(F)F)cc1 | inactive | –
10 | O=C(C=Cc1ccc(O)cc1)c1ccc(O)cc1O | inactive | –
11 | c1ccc(CNc2nc(N3CCOc4ccccc43)nc3c2CCCC3)cc1 | inactive | –
12 | CO[C@H]1C=CO[C@@]2(C)Oc3c(C)c(O)c4c(O)c(c(C=NN5CCN(C)CC5)c(O)c4c3C2=O)NC(=O)C(C)=CC=C[C@H](C)[C@H](O)[C@@H](C)[C@@H](O)[C@@H](C)[C@H](OC(C)=O)[C@H]1C | – | -2.55% [at 12.4 µM] (inactive)
13 | CC(C)(C)c1[nH]cnc1C=c1[nH]c(=O)c(=Cc2ccccc2)[nH]c1=O | inactive | –
14 | CC(C)CN(C[C@@H](O)[C@H](Cc1ccccc1)NC(=O)O[C@H]1CO[C@H]2OCC[C@H]21)S(=O)(=O)c1ccc(N)cc1 | inactive | –
15 | COc1ccc(Cn2ccc3ccc(C(=O)NO)cc32)cc1 | inactive | –
16 | O=C(O)c1nc(=O)[nH]c(=O)[nH]1 | inactive | –
17 | Cn1cc(-c2ccc3nnc(Sc4ccc5ncccc5c4)n3n2)cn1 | inactive | –
18 | O=C(c1ccc(F)c(F)c1Nc1ccc(I)cc1F)N1CC(O)([C@H]2CCCCN2)C1 | inactive | –

Row | Compound | Potency | activity change, negative = inhibition
19 | CC(C)(C)c1nc(-c2cccc(NS(=O)(=O)c3c(F)cccc3F)c2F)c(-c2ccnc(N)n2)s1 | inactive | –
20 | Cc1nc(NC(=O)N2CCC[C@@H]2C(N)=O)sc1-c1csc(C(C)(C)C)n1 | inactive | –
21 | COc1cc(CNC(=O)CCCCC=CC(C)C)ccc1O | inactive | –
22 | Cc1ccccc1-n1c(Cn2nc(-c3cccc(O)c3)c3c(N)ncnc32)nc2cccc(C)c2c1=O | inactive | –
23 | CCn1c(-c2nonc2N)nc2cncc(CNC3CCNCC3)c21 | inactive | –
24 | CN1CC(=O)NC1=NC(=O)Nc1cccc(Cl)c1 | inactive | –
25 | CCCCC[C@H](O)C=C[C@H]1[C@H](O)CC(=O)[C@H]1CCCCCCC(=O)O | inactive | –
26 | N=C1SC(=Cc2ccc(-c3ccc4c(c3)C(=O)NC4=O)o2)C(=O)N1c1ccc(Br)cc1 | inactive | –
27 | CC=C(C(=CC)c1ccc(O)cc1)c1ccc(O)cc1 | inactive | –
28 | Cc1cc(C(C)Nc2ccccc2)c2nc(N3CCOCC3)cc(=O)n2c1 (stereo unspecified) | inactive | –
29 | CC1C(=O)OC2C(O)C34C5CC(C(C)(C)C)C36C(OC(=O)C6O)OC4(C(=O)O5)C12O (stereo unspecified) | inactive | –
30 | COc1ccc2c(c1)c(C1=C(c3c[nH]c4ccccc34)C(=O)NC1=O)cn2CCCN(C)C | inactive | –
31 | COc1cc2ncnc(Nc3cc(Br)c(O)c(Br)c3)c2cc1OC | inactive | –
32 | O=C(O)CCNc1cc(N2CCc3ccccc3CC2)nc(-c2ccccn2)n1 | inactive | –
33 | NS(=O)(=O)c1ccc(Nc2nc(OCC3CCCCC3)c3[nH]cnc3n2)cc1 | inactive | –
34 | CC=C1C2C=C(C)CC1(N)c1ccc(=O)[nH]c1C2 (stereo unspecified) | inactive | –
35 | CN1CCN2c3ncccc3Cc3ccccc3C2C1 (stereo unspecified) | inactive | –
36 | COc1cccc(OC)c1-c1cc(C(=O)NC2(C(=O)O)C3CC4CC(C3)CC2C4)nn1-c1ccnc2cc(Cl)ccc12 (stereo unspecified) | inactive | –

Reference: PubChem BioAssay (NCATS)
